Assay outcomes deposited in PubChem by National Center for Advancing Translational Sciences (NCATS).
Cruzain inh noDet: cruzain (T. cruzi) inhibition without detergent; Potency, µM, without a hit: max response, negative = inhibition, most hits filed as inhibitors; 200,000 tested, 2.3% active; P25779; AID 1476; purified cruzain, Z-FR-AMC fluorescence, no detergent;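 further: plate controls were enzyme without inhibitor for no effect and buffer without enzyme for full effect; nearly all actives have a fitted effect of over 40% in size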
Target sequence (P25779 123-467 limits assumed): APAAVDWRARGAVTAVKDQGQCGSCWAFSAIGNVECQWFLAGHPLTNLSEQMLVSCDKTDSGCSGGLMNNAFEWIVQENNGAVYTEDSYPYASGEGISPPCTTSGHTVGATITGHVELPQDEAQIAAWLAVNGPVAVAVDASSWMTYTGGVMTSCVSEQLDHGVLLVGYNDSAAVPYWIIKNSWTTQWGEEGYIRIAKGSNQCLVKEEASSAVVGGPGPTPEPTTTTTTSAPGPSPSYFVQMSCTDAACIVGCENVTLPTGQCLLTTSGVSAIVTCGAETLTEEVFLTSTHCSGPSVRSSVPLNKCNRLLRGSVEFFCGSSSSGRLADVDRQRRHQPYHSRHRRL
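Purified cruzain at 1.5 nM, pre-incubated 15 min with compound at room temperature in 100 mM sodium acetate pH 5.5, 5 mM DTT, 0.00005% Triton X-100. Reaction started with 2 uM Z-FR-AMC; AMC fluorescence increase over 60 s gives rate.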
Cruzain inh Det: blocks cruzain activity in presence of Triton detergent; P25779; Potency, µM, inactives show max response, negative = inhibition, usual class: inhibitors; 200,000 tested, 0.43% active; purified cruzain, Z-FR-AMC fluorescence, 0.01% Triton;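 further: plate controls were neutral wells for no effect and buffer without enzyme for full effect; nearly all actives have a fitted effect of over 40% in size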
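Detergent-containing arm of a paired screen for aggregation-based inhibition: 0.01% Triton X-100 present. Cruzain at 1.5 nM cleaved 2 uM Z-FR-AMC at pH 5.5 with 5 mM DTT; AMC fluorescence gain over 60 s measured activity.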
An asterisk follows results filed as active; ? = inconclusive; ! = not confirmed by another sample. Sampled rows, rich in hits. Any-hit rate of the full collection: about 2.5%. The call rests on the fitted dose curve; in most records, active means well fitted curve in the direction sought with a large enough effect; inconclusive means small, poorly fitted or top-dose-only effect, or another doubt; inactive means no such curve, though single readings can be large; an effect the other way counts as inactive or inconclusive. Potency means the concentration at half of the fitted maximal effect.

SMILES	Cruzain inh noDet	Cruzain inh Det
COc1cc(-c2cc(OC)c3c(C)oc(C)c3c(=O)c2)ccc1OC(=O)c1ccccc1C	28%	-21%
COc1ccc(NC(=O)c2oc3ccccc3c2NC(=O)C23CC4CC(CC(C4)C2)C3)cc1	0%	-4%
O=C(CN1C(=O)S/C(=C\c2ccc(Cl)cc2)C1=O)NNC(=O)c1ccccc1O	20µM*	-6%
COc1cccc(/C=C/C(=O)OCC(=O)c2cc(C)n(CC3CCCO3)c2C)c1OC (centres undefined)	13%	-6%
N#CC1=C(N)Nc2nc3ccccc3n2C1c1ccc(Cl)cc1 (centres undefined)	32µM*	-1%
N#CCCn1cnc2c1NC=NC2Cl (centres undefined)	-7%	-2%
COc1ccc([N+](=O)[O-])cc1NC(=O)CSc1nncn1-c1ccccc1	-12%	-5%
CCOC(=O)c1cc(S(=O)(=O)NCc2ccccc2)[nH]n1	-6%	0%
Cc1ccc(/C=C2/SC(=S)N(CCC(=O)N3CCN(c4ccccc4)CC3)C2=O)cc1	-8%	1%
CSCCC(NC(=O)c1ccc(Cl)cc1)C(=O)OCC(=O)Nc1cc(Cl)ccc1C (centres undefined)	?	22µM*
CCc1ccc(NC(=O)CSc2nc3ccsc3c(=O)n2C(C)CC)cc1 (centres undefined)	-1%	-2%
Cc1ccc(C(=O)N2CCc3cc(CNS(=O)(=O)c4cccs4)ccc32)cc1	?	0%
CC1=CCC2(CO)COC(c3ccccc3O)C1C2 (centres undefined)	-3%	4%
COc1ccc(/C=C/c2nc(C#N)c(N3CCC(C(N)=O)CC3)o2)cc1OC	32µM*	?
CCOC(=O)C1CCCN(C(=O)c2ccc([N+](=O)[O-])c(C)c2)C1 (centres undefined)	4%	-1%
CCC(C)C(=O)OC1CCC=C2C=CC(C)C(CCC3CC(O)CC(=O)O3)[C@@H]21 (some centres undefined)	?	-3%
CC(C)c1ccccc1NC(=O)COc1ccc(C(=O)NCCc2ccccc2)cc1	?	0%
O=C(c1ccco1)N1CCC2(CC1)CCN(c1ccccc1)CC2	8%	-2%
Nc1ccc2nc(-c3ccc(O)cc3)sc2c1	?	106%
O=C(Nc1cccc(F)c1)C1CCN(S(=O)(=O)c2cccc3nsnc23)CC1	-8%	-7%
CCc1ccc(-n2c(=O)c3cccnc3n2CC(=O)Nc2cc(OC)ccc2OC)cc1	-1%	3%
O=C(COc1ccc(/C=N/NS(=O)(=O)c2ccccc2)cc1)Nc1cccc(Cl)c1	-14%	-5%
COc1ccc(-n2c(SCC(=O)Nc3ccc([N+](=O)[O-])cc3OC)nc3ccccc32)cc1	7.9µM*	-1%
CCc1nnc(SCc2nc(-c3ccccc3)oc2C)c2cc3sccc3n12	-24%	-4%
CCOC(=O)C1=C(c2ccccc2)N=c2s/c(=C\c3cccc(O)c3)c(=O)n2C1c1cccs1 (centres undefined)	-4%	-4%
SMILES	Cruzain inh noDet	Cruzain inh Det
Cc1cc(=O)n(Cc2cccc(Cl)c2)c2c1c(C)nn2-c1ccccc1	-8%	0%
O=c1c(CCc2ccccc2)nc2cncnc2n1Cc1ccccc1	3.2µM*	3%
Cc1ccc(NS(=O)(=O)c2ccc3c(c2)CCCN3C(=O)C2CCC2)cc1Cl	-19%	-5%
CCCn1c(Nc2nc3ccccc3n2C)nc2ccccc21	20µM*	0%
CCCCCSc1nnc2c(n1)[nH]c1c(C)cccc12	?	-1%
c1nc(N2CCOCC2)c2cc(-c3ccoc3)ccc2n1	-11%	-6%
Cc1ccccc1OCC(=O)N/N=C/c1cccc(Oc2ccc([N+](=O)[O-])cc2[N+](=O)[O-])c1	?	-3%
Cc1cccc(NC(=O)c2sc(-n3nc(C)c(CCC(C)C)c3C)nc2C)c1	5%	-1%
O=C(CSc1nc2ccccc2c(=O)n1-c1ccccc1)NCc1ccc2c(c1)OCO2	-1%	1%
Cc1nn(Cc2ccc(Cl)cc2)c(C)c1NC(=O)CSc1nc2c(c(C(F)(F)F)n1)CCc1ccccc1-2	?	4%
O=C(Nc1ccc(Cl)cc1)Nc1nc(-c2sccc2Br)cs1	10µM*	6%
COC(=O)c1cc2sc(Cl)cc2n1CC(=O)Nc1cccc(SC)c1	25µM*	-16%
COc1ccc(C2=C(CN(C)C)C(c3ccccc3)c3ccccc3O2)cc1 (centres undefined)	6%	0%
CCc1ccc2occ(CC(=O)Nc3c(C(=O)Nc4ccc(Cl)cc4)oc4ccccc34)c2c1	10µM*	-2%
CC(C)C(=O)NCCc1nc2ccccc2n1CCCOc1ccc(Cl)cc1	22%	-2%
Cc1cccc(NC(=O)CSc2cn(CC(=O)N3CCCC3)c3ccccc23)c1C	-14%	-3%
c1ccc(/C(=N/Nc2nc3ccccc3s2)c2ccccn2)cc1	-1%	5%
CCCCCCOC(=O)C(C#N)c1nc2ccccc2nc1N1CCCCC1 (centres undefined)	25µM*	-2%
CCCCC(=O)Nc1ccc(C(=O)Nc2ccc(OC)cc2[N+](=O)[O-])cc1	16µM*	2%
COC(=O)[C@@]1(Cc2ccccc2)[C@H]2c3cc(C(=O)N4CCCC4)[nH]c3C[C@H]2CN1C(=O)c1ccccc1	-11%	5%
O=c1[nH]c(=O)n(CCc2ccc(F)cc2)c(O)c1C=NCc1ccc2c(c1)OCO2	?	13µM*
CSc1ccc(CCNC(=O)c2ccc(-c3nc(COc4ccccc4)c(C)o3)cc2)cc1	3%	-2%
CC(C)=CCc1c2c(c3occ(-c4ccc(O)c(O)c4)c(=O)c3c1O)C=CC(C)(C)O2	25µM*!	-1%
COc1ccc(CCNC(=O)c2cnc3sc(N4CCCC4)nn3c2=O)cc1OC	-1%	-2%
CNC(=O)/C(C#N)=C/c1ccc(-c2ccc(OC)cc2[N+](=O)[O-])o1	0%	3%
SMILES	Cruzain inh noDet	Cruzain inh Det
N=C(N)c1ccc(/C=C\c2ccc(C(=N)N)cc2)cc1	3.2µM*	-25%
CCOC(=O)Cn1c(=O)n(CC2CCCO2)c2nc(-c3ccccc3OC)nc(C(N)=O)c21 (centres undefined)	-6%	-3%
COc1ccc(NC(=O)Cn2cc(S(=O)(=O)N3CCN(c4ccccc4F)CC3)c3ccccc3c2=O)cc1Cl	7.9µM*	-1%
CCc1ccccc1NC(=O)c1ccc(NCCc2ccccc2)c([N+](=O)[O-])c1	-4%	-4%
O=C1CN(C(=O)CSc2nnc(-c3ccccc3)n2Cc2ccc3c(c2)OCO3)c2ccccc2N1	13µM*	28µM*
Cc1cccc(-n2nc(C(=O)Nc3ccccc3)n3c(=O)cc(-c4ccccc4)nc23)c1	7.9µM*	-1%
CCOc1ccc(NC(=O)C(=O)NCC(c2cccnc2)N2CCc3ccccc32)cc1 (centres undefined)	-7%	-1%
Cc1c(C(=O)N(C)C)sc2c1c(=O)n(-c1ccccc1C(F)(F)F)c(=O)n2Cc1ccccc1C#N	-15%	0%
Cc1cccc(CCNC(=O)c2cc3c(s2)-c2c(C)cccc2OC3)c1	-27%	?
Cc1cccc(CN2C(=O)N/C(=C/c3cc(C)n(-c4ccccn4)c3C)C2=O)c1	25µM*	-6%
CCCOC(=O)c1c(NC(=O)C2c3ccccc3Oc3ccccc32)sc2c1CCCC2	25µM*	-4%
O=C(COC(=O)CNC(=O)c1sc2ccccc2c1Cl)Nc1c(Cl)cc(Cl)cc1Cl	?	25µM*
COC(=O)c1cc(NC(=O)CC2SC(=Nc3ccccc3)N(CCc3c[nH]c4ccccc34)C2=O)cc(C(=O)OC)c1 (centres undefined)	5µM*	15%
O=C(Nc1ncc(Cc2ccc(SC(F)F)cc2)s1)c1ccc(OC(F)F)cc1	20µM*	-3%
Cc1ccc(/C=C2\SC(=S)N(Cc3ccccc3)C2=O)o1	?	-13%
O=C(NC(C(=O)N/N=C/c1c2ccccc2cc2ccccc12)c1n[nH]c(=O)c2ccccc12)c1ccccc1 (centres undefined)	13µM*	2%
Nc1ncnc2c1nc(-c1ccccc1)n2[C@H]1O[C@@H](CO)[C@@H](O)[C@H]1O	3%	-1%
Cc1ccccc1OCC(=O)Nc1ccc2c(c1)Cc1ccccc1-2	?	1%
CN(CCO)Cc1ncccc1O	4%	-3%
